NadD block: blocks S. aureus nicotinate mononucleotide adenylyltransferase. purified NadD enzyme, colorimetric absorbance read-out. inhibition, % at 20 µM. 360,000 compounds, 0.78% hits; in the data active means inhibition above about 26%
MsrA inh: bovine MsrA inhibition | AID 651718 | 360,000 compounds, 0.75% hits | purified bovine MsrA, absorbance read-out | inhibition, % at 15.5 µM
bovine MsrA act: activators of bovine methionine sulfoxide reductase A; purified bovine MsrA, absorbance read-out; activation, % at 10.6 µM; 360,000 compounds, 0.3% hits; AID 602163; in the data active means activation above about 7.5%
rCAG RNA binder: molecules binding r(CAG) RNA repeats. r(CAG) RNA repeat, TO-PRO-1 dye displacement fluorescence. inhibition, % at 3 µM. 370,000 compounds, 1.3% hits;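 active means inhibition above the plate cutoff, the mean of all test compounds on that plate plus 3 SD, cut at about 35% in these data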;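 further: higher means more dye released from RNA so lower well fluorescence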
MsrA inh confirm: bovine MsrA inhibition, confirmed; inhibition, % at 15.5 µM; purified bovine MsrA, absorbance read-out; 2,300 compounds, 41% hits; shares compounds with MsrA inh; AID 651822;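 further: coupled to thioredoxin reductase with NADPH and selenocystamine and DMSO as substrate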
Hits are given with their value; n = inactive; x = no result shown. Sampled rows, rich in hits. Any-hit rate of the full collection: about 2.7%. Unless noted, no stated cut-off is given here; in the data, active means inhibition above about 4.5%; inactive means the rest.

SMILES	NadD block	MsrA inh	bovine MsrA act	rCAG RNA binder	MsrA inh confirm
O=[N+]([O-])c1ccc(Oc2cccc3cccnc23)c([N+](=O)[O-])c1	n	7.3	n	n	n
COC(=O)c1c(NC(=O)/C=C/C(=O)O)sc(C)c1-c1ccc(C)cc1	n	n	n	n	x
Cc1ccc(C2=N/C(=C\N(C)C)C(=O)O2)cc1	n	5.2	n	n	5.5
CCN(CC)c1ccc(C=C2C(=O)OC3(CCCCC3)OC2=O)cc1	n	n	n	n	x
COCCN(CCOC)C(=O)COC(=O)c1cc([N+](=O)[O-])ccc1Cl	n	n	n	n	x
CC(C)OC(=O)/C(=C/c1ccc2c(c1)c1ccccc1n2C)NC(=O)c1ccccc1	n	4.8	n	n	n
CCSc1nnc(NC(=O)/C=C/c2ccco2)s1	n	n	n	n	x
CC1CC(C)(C)N(C(=O)CSc2ccc(-c3ccc(F)cc3)nn2)c2ccccc21 (stereo unspecified)	n	n	n	n	x
COc1cc(N2CCCC2)ccc1C=O	n	6.8	n	n	n
O=C1OC(c2ccccc2)=N/C1=C\N1CCCCC1	n	5.7	n	n	6.9
Cc1ccc(C(=O)N/N=C/C=C/c2ccccc2)o1	n	8.8	n	n	8.2
C=CC(=O)NC1CCCCN(CC)C1=O (stereo unspecified)	x	x	x	n	x
CC1(CCc2ccccc2)NC(=O)N(CC(=O)N2CCCCCC2)C1=O (stereo unspecified)	n	n	n	n	x
O=C(/C=C/c1ccco1)NC(=S)Nc1nc(-c2ccc(Cl)cc2)cs1	n	n	n	n	x
COc1cccc(N2C(=NC(=O)CCc3ccccc3)SC3CS(=O)(=O)CC32)c1 (stereo unspecified)	n	n	n	n	x
N#C/C(=C\c1ccc(Cl)cc1)c1n[nH]c(Cn2cncn2)n1	n	n	n	n	x
COc1ccc(/C=N/NC(=S)NCc2ccccc2)cc1OC	n	n	n	n	x
O=C(NCCNC(=O)c1ccc(F)cc1)c1ccc(F)cc1	n	n	n	n	x
O=C(O)c1ccc(/C=C/c2ccc3cccc(O)c3n2)cc1	n	5.6	n	n	5.3
Cc1ccccc1C(=O)NC(CC(C)C)C(=O)NCC(C)(C)N1CCOCC1 (stereo unspecified)	n	n	n	n	x
Cc1ccn2c(=O)c(C(=O)O)cnc2c1	n	4.7	n	n	n
CN(Cc1ccccc1)C(=O)c1cccc(NC(=O)Cc2ccc(NC(=O)C3CCCN(C(=O)C4CCCC4)C3)cc2)c1 (stereo unspecified)	n	n	n	n	x
CCOc1cccc(=O)c2c(C)oc(C)c12	n	n	n	n	x
O=C(/C=C/c1ccco1)Nc1cc(Cl)ccc1C(=O)O	n	6.8	n	n	5.2
N#C/C(=C\c1ccco1)C(=O)Nc1cccc2ncccc12	n	6.0	n	n	5.3
SMILES	NadD block	MsrA inh	bovine MsrA act	rCAG RNA binder	MsrA inh confirm
COc1cccc(COC(=O)C2CC(=O)N(Cc3ccco3)C2)c1OC (stereo unspecified)	n	n	n	n	x
COc1cc(/C=C2\NC(=S)NC2=O)ccc1OCc1cccc(C(=O)O)c1	n	5.4	n	n	n
O=C(N/C(=C\c1ccc(Br)cc1)c1nc2ccccc2[nH]1)c1ccco1	n	6.5	n	n	n
O=C(Nc1ccc2nc(-c3cccs3)[nH]c2c1)c1ccco1	n	4.7	n	n	n
Cc1ccc([C@H]2N[C@]3(CCCN(Cc4ccc(C(F)(F)F)cc4)C3=O)[C@H]3C(=O)N(Cc4ccccc4)C(=O)[C@@H]23)cc1	n	n	n	n	x
COc1ccc(-c2oc3ccc(-c4ccc5c(c4)OCO5)cc3c2C#CC2(O)CCCCC2)cc1	n	5.2	n	n	n
Cc1c(O)ccc2c(-c3ccccc3)cc(=O)oc12	n	41	n	n	35
Cc1ccc(-c2nn(-c3ccccc3)cc2/C=C(\C#N)c2cccc(C#N)c2)o1	n	x	n	x	x
COc1cc(/C=N/NC(=O)c2c(C)nc3ccc(Cl)cn23)cc(OC)c1OC	n	n	n	n	x
O=C(Nc1ccccc1)c1ccc(=O)n(Cc2ccc(F)c(F)c2)c1	n	n	n	n	x
Cn1c(=O)c2cc(NC(=O)OCCF)ccc2n1Cc1cccc(C(F)(F)F)c1	n	n	n	n	x
Cc1c(NC(=S)N/N=C/c2ccc([N+](=O)[O-])cc2O)c(=O)n(-c2ccccc2)n1C	n	n	n	n	x
CC(C)CN(C(=O)COC(=O)C(C)N1C(=O)c2ccccc2C1=O)c1c(N)n(Cc2ccccc2)c(=O)[nH]c1=O (stereo unspecified)	n	n	n	n	x
Cc1cc2ccccn2c1C(=O)Nc1ccccc1	n	5.1	n	n	n
CCN(CC)C(=O)COc1cc(C)c(Cl)c(C)c1	n	37	n	n	n
CCc1ccc2c(c1)NC(=O)C2(C)Cc1ccccc1 (stereo unspecified)	n	n	n	n	x
O=C(COc1ccc2oc(-c3ccco3)cc(=O)c2c1)N1CCCCC1	n	4.7	n	n	n
